Giardia killer: Giardia lamblia killing. activity change, % at 7.66 µM, hits read low. AID 540267. 340,000 compounds, 0.15% hits. Giardia lamblia trophozoite viability; in the data active means activity change below about -80%; inconclusive means between about -30% and that limit;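 further: parasites exposed to compound for two days anaerobically before the ATP read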
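Luminescent ATP signal served as the viability read-out, measured 15-30 min after adding ATP detection reagent to trophozoites that had been incubated with compounds for 48 hrs at 37 deg C anaerobically at 100 cells/well.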
TDP1 cell noCPT: qHTS for Inhibitors of human tyrosyl-DNA phosphodiesterase 1 (TDP1): qHTS in cells in absence of CPT; Potency, µM (series often up to 46.2 µM), for the others: at the top dose activity change, negative = growth inhibition, most hits filed as inhibitors; 420,000 compounds, 15% hits; DT40 Tdp1-/- hTDP1 cells, no CPT, ATP luminescence, 48 h; AID 686978, 2013; further: potency means the concentration at half of the fitted maximal effect; nearly all actives have a fitted effect of over 55% in size
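DT40 Tdp1-/-;hTDP1 cells, no CPT (DMSO vehicle only), 400 cells/well; compounds pin-transferred; ≥48 hr, 37 °C; CellTiter-Glo 30 min RT dark, luminescence read.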
TDP1 inh: blocks human tyrosyl-DNA phosphodiesterase 1. Q9NUW8. Potency, µM (top dose mostly 130 µM), for inactives: top-dose activity change, negative = inhibition, most hits filed as inhibitors. 350,000 compounds, 0.28% hits. recombinant TDP1, AlphaScreen DNA substrate cleavage. AID 485290; further: potency means the concentration at half of the fitted maximal effect; nearly all actives have a fitted effect of over 40% in size
Target sequence (Q9NUW8 whole entry, looked up): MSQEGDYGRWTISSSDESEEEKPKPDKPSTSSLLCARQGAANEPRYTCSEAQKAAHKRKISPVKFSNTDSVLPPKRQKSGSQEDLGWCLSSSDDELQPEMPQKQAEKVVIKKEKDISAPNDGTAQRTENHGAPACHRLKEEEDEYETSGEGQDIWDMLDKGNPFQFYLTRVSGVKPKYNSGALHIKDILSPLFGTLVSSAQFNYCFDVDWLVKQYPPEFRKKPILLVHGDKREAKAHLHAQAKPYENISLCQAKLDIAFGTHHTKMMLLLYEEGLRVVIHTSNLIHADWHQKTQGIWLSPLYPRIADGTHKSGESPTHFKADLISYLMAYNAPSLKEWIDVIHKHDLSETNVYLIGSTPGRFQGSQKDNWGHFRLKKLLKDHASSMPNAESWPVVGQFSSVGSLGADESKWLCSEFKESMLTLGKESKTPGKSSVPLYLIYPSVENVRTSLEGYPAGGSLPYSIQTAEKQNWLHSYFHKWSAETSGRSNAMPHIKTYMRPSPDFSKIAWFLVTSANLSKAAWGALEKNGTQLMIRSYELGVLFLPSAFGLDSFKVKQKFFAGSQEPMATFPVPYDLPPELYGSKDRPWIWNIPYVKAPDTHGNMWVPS
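AlphaScreen read-out: signal falls as enzyme removes the 3' tyrosine-FITC from a 5'-biotinylated DNA oligo (15 nM, 5 min, RT). Enzyme was E. coli-made recombinant Tdp1 at 1 nM, exposed to compound for 15 min beforehand; beads 10 ug/ml, 10 min.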
IL-1B inflam inh: inflammasome signaling inhibition, IL-1 beta readout | THP-1 LPS/ATP IL-1B secretion, AlphaLISA, 16 h; stronger effect = lower value | activity change, % at 57.5 µM | 360,000 compounds, 4.7% hits | AID 743279; in the data active means activity change below about -50%; inconclusive means mostly about -30% to -49%
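THP-1 cells pretreated 1 hr with compounds (up to 57.5 uM final), then stimulated with LPS (250 ng/mL final) plus ATP (1.25 mM final); secreted IL-1B measured by AlphaLISA after 16 hr, decreased signal indicating inhibition.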
TDP1 cell CPT: DT40-hTDP1 cell growth loss with CPT; chicken DT40 Tdp1-/-;hTDP1 cells + 20 nM CPT, ATP luminescence, 48 h; Potency, µM (doses to about 46.2 µM), without a hit: at the highest dose activity change, negative = growth inhibition, hits mostly inhibitors; 420,000 compounds, 12% hits; AID 686979; further: potency means the concentration at half of the fitted maximal effect; nearly all actives have a fitted effect of over 55% in size
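Cell growth measured by CellTiter-Glo luminescence after a minimum 48 h, 37 C compound exposure with 20 nM CPT in Tdp1-knockout DT40 cells stably expressing hTDP1, seeded 400/well; qHTS titration format.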
ELG1 DNA repair: blocks ELG1-dependent DNA repair in HEK293T cells | HEK293T ELG1-luciferase reporter, luminescence, 16 h; DNA damage induced by 5-fluorouridine | 330,000 compounds, 2.3% hits | Potency, µM (series often up to 46.1 µM), for the others: at the top dose activity change, negative = inhibition, actives largely listed as inhibitors; further: potency means the concentration at half of the fitted maximal effect; nearly all actives have a fitted effect of over 55% in size
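Quantitative HTS, concentration-response format. 2,000 cells/well co-treated with 5-fluorouridine and compound, 16 hr in 5% CO2 at 37 °C; ONE-Glo luminescence read after 30 min.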
Starred values were filed as active, the others as inactive; ? = inconclusive; . = no result shown; [ ] = dose if it differs, or a comment. Shown are actives, neighbours in structure and some others; about 19% of the full set was active somewhere. Unless noted, the call rests on the fitted dose curve; in most records, active means well fitted curve in the direction sought with a large enough effect; inconclusive means small, poorly fitted or top-dose-only effect, or another doubt; inactive means no such curve, though single readings can be large; an effect the other way counts as inactive or inconclusive. On the % scale 0 is the no-effect control and ±100 the full control effect.

SMILES	Giardia killer	TDP1 cell noCPT	TDP1 inh	IL-1B inflam inh	TDP1 cell CPT	ELG1 DNA repair
O=C(NC1CCN(Cc2ccccc2)CC1)c1cccc(S(=O)(=O)Nc2ccc(Br)cc2)c1	4.4	?	.	?	20.6µM*	-11.7%
COCc1nnc(NS(=O)(=O)c2ccc(Cl)cc2)s1	-14.7	8.5%	.	-1.4	10.3%	2.0%
COCCn1c(=S)[nH]c2cc(C(=O)N3CCc4ccccc4C3)ccc2c1=O	-11.3	-25.6%	3.7%	34.3	-16.7%	0.0%
COc1cc(OC)cc(C(=O)Nc2cc3c(cc2N2CCOCC2)n(C)c(=O)n3C)c1	.	-18.0%	2.5%	.	-14.1%	.
Cc1cc(C(=O)N2CCC2(C)C(=O)Nc2cc(C(C)(C)C)nn2C)nn1C (centres undefined)	.	-1.4%	.	-6.2	-0.1%	.
CC(C)CC(COCc1ccc(Cl)cc1)N1CCN(C(=O)c2ccc(Cl)cc2Cl)CCC1=O (centres undefined)	-6.5	?	8.2%	0.0	23.1µM*	23.1µM*
Fc1ccc(NC(=S)NCCc2ccc(Cl)cc2)cc1	8.3	23.1µM*	5.1%	0.0	?	?
COc1cc2cnc(-c3ccccc3)cc2cc1OC	-11.9	?	-0.2%	-20.3	18.4µM*	?
Cc1ccc(C(C[N+](=O)[O-])n2nc(C)cc2C)cc1 (centres undefined)	-15.9	2.59µM*	8.8%	-0.9	2.06µM*	?
O=C(C[C@H]1C(=O)N(Cc2ccccc2)C[C@@H]1Cc1ccccc1)Nc1ccc(Br)cc1	.	?	.	-11.6	-23.7%	.
O=C(CCS(=O)(=O)c1ccccc1)Nc1ccccc1F	-7.2	26.7%	2.4%	10.3	-4.8%	?
C/C(=N\Nc1cccc(Cl)c1)c1ccc(-n2ccnc2)cc1	8.9	16.4µM*	10.3%	?	?	-28.5%
C[n+]1nc(Nc2ccccc2)sc1-c1ccc(O)cc1	6.9	-28.7%	.	-14.6	?	7.2%
COc1cc2ccccc2cc1C(=O)Nc1ccc2oc(-c3cccc(Cl)c3Cl)nc2c1	.	-8.2%	3.1%[12.3 µM]	.	-25.8%	.
Cc1cccc(/C=N/Nc2cc(N3CCOCC3)nc(N3CCOCC3)n2)c1	30.8	16.4µM*	5.9%	-78.4*	3.26µM*	7.31µM*
CCOC(=O)c1c(C)oc2cc(Br)c(OC(=O)N3CCOCC3)cc12	11.5	-23.7%	2.1%	-5.0	-26.9%	23.1µM*
O=C(NCCc1c[nH]c2ccccc12)OCCCCOC(=O)NCCc1c[nH]c2ccccc12	4.9	23.1µM*	6.2%	-50.8*	18.4µM*	?
Cc1cccc(Cl)c1NC(=S)NN	23.8	13µM*	.	-7.6	?	-3.7%
Cc1ccc(NC(=O)c2cc(N3C(=O)CCC3=O)ccc2N2CCCCC2)cc1	-22.7	-33.3%	4.8%	-4.8	-9.3%	-2.2%
CCCCC(CC)C(=O)Nc1cc(C(=O)NCCC)ccc1N1CCC2(CC1)CC(c1cccc(Br)c1)=NO2 (centres undefined)	?	-20.6%	1.1%	11.3	-11.7%	-3.6%
CCOc1ccc2nc(N3CCN(C(=O)CS(=O)(=O)c4ccc(F)cc4)CC3)sc2c1	.	16.4µM*	2.6%	.	14.6µM*	.
Fc1ccc(-c2nc3ccc(Br)cn3c2Cc2ccccc2C(F)(F)F)cc1	.	?	.	-9.7	?	.
COc1ccc(CN(C)S(=O)(=O)c2ccc3c(c2)OCCO3)cc1	-3.7	-5.8%	1.9%	9.9	-14.6%	-4.6%
COC(=O)c1ccc(Cn2c(SCc3ccccc3F)nc3ccncc32)cc1	.	?	2.0%	.	?	.
COCCn1c(C)cc(O)c(C(c2ccccc2)N2CCN(c3ccccc3)CC2)c1=O (centres undefined)	.	-5.9%	-2.7%	.	-5.7%	.
SMILES	Giardia killer	TDP1 cell noCPT	TDP1 inh	IL-1B inflam inh	TDP1 cell CPT	ELG1 DNA repair
COc1cc(N2CCC(O)CC2)ccc1Nc1nnc(Cl)c(Nc2ccccc2S(C)(=O)=O)n1	1.1	16.4µM*	.	36.3	20.6µM*	.
O=C(C[n+]1ccccc1)N/N=C/c1cc(Br)cc(Br)c1O	9.7	5.4%	.	85.4	8.0%	20.6µM*
CC(=O)Nc1cccc(C(=O)/C=C/c2ccc(F)cc2)c1	-27.6	4.61µM*	-4.9%	-192.2*	2.31µM*	?
Cc1ccc2nc(N3CCN(C(=O)c4cccs4)CC3)c(C#N)cc2c1	-2.2	14.6µM*	-3.9%	-58.8*	20.6µM*	-28.8%
COc1cc2ncc(-c3ccccc3)nc2cc1OC	.	25.1µM*	6.1%	.	20.6µM*	.
CC(C)CC(=O)N/C(N)=N/c1nc2ccccc2o1	-2.3	29.1µM*	3.5%	37.2	?	?
COc1ccc(CN(CC2CCCO2)C(=O)c2cc3sccc3n2C)c(OC)c1 (centres undefined)	-13.9	?	-2.5%	-103.8*	-8.5%	?
COc1cc(C(=S)N2CCN(C(c3ccccc3)c3ccccc3)CC2)cc(OC)c1O	-3.2	8.2µM*	.	-50.0*	14.6µM*	-13.0%
C(=N\N=C\c1cccnc1)/c1cccnc1	11.0	-7.6%	0.0%	9.8	?	-3.6%
CCNC(=O)C1(C)CCN(Cc2ccccc2-c2ccccc2)C1 (centres undefined)	.	?	.	16.5	?	.
CCOC(=O)c1c(S(=O)(=O)N2CCC(C(=O)NCc3cccc(OC)c3)CC2)c(C)n(C)c1C	.	5.7%	4.4%	.	-16.1%	.
COc1ccc(OCCSc2nnc(CCNC(=O)c3ccc(OC)cc3)n2C)cc1	-9.2	-26.3%	5.9%	-16.2	?	20.5%
COC(=O)c1ccc(N2CCN(C)CC2)c(NC(=O)c2cccs2)c1	-5.8	6.1%	9.2%	-26.9	4.8%	9.2%
Cc1ccc2cc(C#N)c(N3CCCN(C(=O)c4cnccn4)CC3)nc2c1	16.2	?	.	-9.4	?	?
Cc1cccc(NC(=O)c2sc3nc(C)nc(N4CCOCC4)c3c2C)c1	.	?	.	?	-29.0%	.
O=C(c1ccco1)N1CCN(c2ncnc3c2nnn3Cc2ccccc2Cl)CC1	-6.7	23.1µM*	7.3%	-24.1	?	23.1µM*
CCNC(=O)Nc1cc(S(=O)(=O)Nc2ccc(OC)cc2)ccc1N1CCOCC1	-6.5	0.731µM*	0.6%	-14.1	2.31µM*	15.0%
O=C(NCc1ccccn1)C1Nc2ccc(C(F)(F)F)cc2C2C=CCC12 (centres undefined)	-14.3	?	.	-3.3	?	.
COc1ccc(CC(=O)Nc2nc(C)cs2)cc1OC	3.8	?	5.3%	27.5	-20.5%	16.4µM*

Bioassay records: PubChem, National Center for Advancing Translational Sciences (NCATS)
